For seven compounds, growth results are on record in PubChem BioAssay (NCI).

Some test systems named below: NCI-H23 lung; NCI-H226 lung; NCI-H322M lung; HOP-62 NSCLC; NCI-H460 lung; HOP-92 NSCLC; NCI-H522 lung; A549/ATCC NSCLC; 786-0 renal; COLO 205 colon; DU-145 prostate; K-562 leukemia; MALME-3M melanoma; MDA-MB-231 breast; RXF 393 renal; SF-268 CNS; SF-295 CNS; SF-539 CNS; UACC-257 melanoma; M14 melanoma.
Common to all, as to experiment: NCI-60 one-dose screen, 48 h (100 = growth as untreated, 0 = no growth, -100 = all killed)
Holding throughout (details): 10 µM unless noted

This is part of a sample that, as a whole, favours compounds with a hit. Of some 83,000 tested, about 20% had one in any assay.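 96-well plates, one dose, 48 hours. Percent growth reported; active if below 10.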 Unmarked numbers belong to inactive results. Calls of active or inactive are those of the source.

Turning to `COc1cc(-c2nn(-c3cccc(NC(=O)CCN4CCN(C)CC4)c3)cc2-c2ccncc2)ccc1Cl`, the growth in the test with NCI-H23 lung is 42.5%; in the test on NCI-H226 lung it was 67.7%; with NCI-H322M lung, 37.5%; in the test on HOP-62 NSCLC, 24.6%; in the test on NCI-H460 lung, 14.9%; in the test on HOP-92 NSCLC, 22.7%. The growth in the test with NCI-H522 lung was -6.1% (active); in the test on A549/ATCC NSCLC, 30.7%; in the test on 786-0 renal, 12.2%; in the test with COLO 205 colon, -31.6% (active); in the test with DU-145 prostate, 3.19% (active); in the test on K-562 leukemia, -10.4% (active). In addition, the growth in the test with MALME-3M melanoma is 38%; with MDA-MB-231 breast, 39.9%; with RXF 393 renal, 18.6%; in the test with SF-268 CNS it was 31.5%; in the test on SF-295 CNS, -6.03% (active); in the test on SF-539 CNS, -19.6% (active). Further, the growth in the test on UACC-257 melanoma is 39.3%; in the test on M14 melanoma it was -41.6% (active).
Turning to `Nc1[nH]nc(Nc2ccccc2)c1-c1nc2ccccc2s1`, the growth in the test on NCI-H23 lung is 24.2%; in the test with NCI-H226 lung, 57.3%; in the test on NCI-H322M lung it was 37.6%; in the test on HOP-62 NSCLC, 28.6%; in the test with NCI-H460 lung, 5.94% (active); in the test on HOP-92 NSCLC it was -15.8% (active). Also, the growth is -44.6% (active) with NCI-H522 lung; 20% in the test with A549/ATCC NSCLC; 10.2% in the test with 786-0 renal; 64.2% in the test on COLO 205 colon; 27.8% with DU-145 prostate; 4.83% (active) in the test with K-562 leukemia. The growth is 83.4% in the test on MALME-3M melanoma; -17% (active) in the test with MDA-MB-231 breast; 36.3% in the test on RXF 393 renal; 31% in the test with SF-268 CNS; 28.6% in the test on SF-295 CNS; 55.1% in the test with SF-539 CNS. In addition, the growth with UACC-257 melanoma was 50.6%; in the test on M14 melanoma, 6.41% (active).
Regarding `C[C@]12CCc3c(ccc4cc(O)ccc34)[C@@H]1C[C@H](O)[C@@H]2O`, the growth in the test on NCI-H23 lung is 94.2%; with NCI-H226 lung it was 94.7%; in the test on NCI-H322M lung, 107%; with HOP-62 NSCLC, 91.7%; with NCI-H460 lung, 97.8%; with HOP-92 NSCLC it was 85.6%. Moreover, the growth in the test with NCI-H522 lung was 98.1%; with A549/ATCC NSCLC it was 106%; in the test on 786-0 renal it was 111%; in the test on COLO 205 colon, 109%; in the test with DU-145 prostate, 108%; in the test with K-562 leukemia, 105%. Moreover, the growth in the test with MALME-3M melanoma was 113%; in the test with MDA-MB-231 breast, 79.9%; in the test with RXF 393 renal it was 102%; with SF-268 CNS, 103%; in the test with SF-295 CNS it was 95.3%; with SF-539 CNS, 102%. The growth is 102% in the test on UACC-257 melanoma and 103% in the test with M14 melanoma.
`C/C(=C(\c1ccc(OCCN2CCOCC2)cc1)c1ccc(OC(=O)C2CCCCC2)cc1)c1ccc(Cl)cc1`: the growth in the test with NCI-H23 lung is 88.9%; with NCI-H226 lung, 103%; in the test with NCI-H322M lung, 91.9%; in the test on HOP-62 NSCLC, 99.4%; in the test on NCI-H460 lung, 97.5%; with HOP-92 NSCLC, 71%. The growth in the test on NCI-H522 lung is 62.8%; in the test on A549/ATCC NSCLC, 92.9%; in the test on 786-0 renal it was 80.6%; with COLO 205 colon, 103%; in the test on DU-145 prostate, 103%; in the test with K-562 leukemia, 66.1%. Besides, the growth in the test with MALME-3M melanoma was 104%; with MDA-MB-231 breast, 98.8%; in the test on RXF 393 renal, 94.9%; in the test with SF-268 CNS, 95.8%; in the test with SF-295 CNS, 106%; with SF-539 CNS, 105%. Also, the growth in the test on UACC-257 melanoma is 99%; in the test with M14 melanoma, 87.4%.
For the compound `C=C(C)[C@@H]1CC[C@]2(C)[C@H](CC(=O)N[C@H]3[C@@H]4C[C@](C)(C(=O)OC)CC[C@]4(C)CC[C@]32C)[C@@]1(C)CCC#N`, the growth in the test with NCI-H23 lung is 92.7%; with NCI-H226 lung, 78.1%; in the test with NCI-H322M lung, 103%; in the test on HOP-62 NSCLC, 110%; in the test on NCI-H460 lung, 96.8%; in the test with HOP-92 NSCLC it was 69.3%. Besides, the growth in the test with NCI-H522 lung was 71.3%; with A549/ATCC NSCLC it was 94.2%; with 786-0 renal it was 107%; in the test on COLO 205 colon it was 86.9%; in the test on DU-145 prostate, 94.4%; in the test with K-562 leukemia, 50.3%. The growth in the test with MALME-3M melanoma is 86.7%; in the test on MDA-MB-231 breast it was 79.7%; with RXF 393 renal, 83%; in the test with SF-268 CNS, 81.2%; in the test on SF-295 CNS, 81.2%; with SF-539 CNS it was 95.9%. For the same compound, the growth in the test on UACC-257 melanoma is 83.7%; in the test with M14 melanoma, 86.8%.
In the case of `CON1CCC[C@]2(C)[C@H]3CC[C@@H]4[C@H]5[C@@H](O)C(C)(C)CC[C@]5(CO)CC[C@@]4(C)[C@]3(C)CC[C@H]2C1(C)C`, the growth in the test with NCI-H23 lung was 102%; with NCI-H226 lung it was 92.8%; in the test on NCI-H322M lung, 109%; in the test with HOP-62 NSCLC, 95.6%; in the test on NCI-H460 lung it was 102%; in the test on HOP-92 NSCLC it was 116%. In addition, the growth with NCI-H522 lung was 84%; in the test on A549/ATCC NSCLC it was 94.2%; in the test on 786-0 renal, 100%; in the test with COLO 205 colon, 105%; in the test on DU-145 prostate it was 99%; with K-562 leukemia it was 87%. Also, the growth in the test on MALME-3M melanoma is 110%; in the test with MDA-MB-231 breast, 90.5%; with RXF 393 renal, 112%; with SF-268 CNS, 100%; in the test with SF-295 CNS, 102%; with SF-539 CNS, 106%. The growth with UACC-257 melanoma was 97.5%; in the test on M14 melanoma it was 99.6%.
With `COC(=O)c1nc(-c2ccc(C)cc2)oc1Sc1ccc(C)cc1`, the growth was 105% with NCI-H23 lung; 104% with NCI-H226 lung; 99.2% in the test on NCI-H322M lung; 94% in the test on HOP-62 NSCLC; 107% in the test on NCI-H460 lung; 87.9% in the test on HOP-92 NSCLC. Moreover, the growth with NCI-H522 lung was 78.7%; in the test with A549/ATCC NSCLC, 97.6%; with 786-0 renal it was 95.7%; in the test with COLO 205 colon, 102%; in the test on DU-145 prostate it was 110%; in the test with K-562 leukemia, 82%. Moreover, the growth in the test on MALME-3M melanoma is 122%; with MDA-MB-231 breast it was 96.1%; with RXF 393 renal, 108%; with SF-268 CNS, 103%; with SF-295 CNS it was 114%; with SF-539 CNS it was 96.8%. The growth was 102% in the test on UACC-257 melanoma and 93.2% in the test on M14 melanoma.
